Measurements: PubChem BioAssay (Tox21)
“And” between values parts separate entries of the source, which are not always exact repeats. Equal values may be shown once. Results filed as inconclusive are left out. The source made the active and inactive calls. Unless noted, the call rests on the fitted dose curve; in most records, active means well fitted curve in the direction sought with a large enough effect in the repeat runs; inconclusive means weak or mixed curves; inactive means no such curve, though single readings can be large; an effect the other way counts as inactive or inconclusive.

Columns and labels:
[1] = qHTS assay to identify small molecule agonists of the estrogen receptor alpha (ER-alpha) signaling pathway in the presence of an antagonist - cell viability counter screen (AID 1259386);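 further: series mostly up to about 92 µM; cells exposed to compounds for 22 h at 37 °C before the viability read; nearly all actives have a fitted effect of over 30% in size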
Outline: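 Viability counter screen using VM7Luc4E2 (full-length ER-alpha, four ERE-luciferase). The cells were treated with compounds alongside ICI-182,780 10.0nM for 22hr, and live-cell protease fluorescence was quantified with CellTiter-Fluor.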

[2] = biological target: Progesterone receptor (Homo sapiens) (UniProt P06401); experiment: qHTS assay to identify small molecule agonists of the progesterone receptor (PR) signaling pathway (AID 1346784; calls by dose curve; further: nearly all actives have a fitted effect of over 30% in size)
Outline: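 PR-UAS-bla HEK 293T cells (beta-lactamase reporter under UAS) in 2% charcoal-stripped FBS, dosed with 23 nL compound after 6 hr, incubated 16hr at 37C. LiveBLAzer B/G FRET substrate added, fluorescence read after 2 hours.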

[3] = biological target: Progesterone receptor (Homo sapiens) (UniProt P06401); experiment: qHTS assay to identify small molecule antagonists of the progesterone receptor (PR) signaling pathway (AID 1346795; active means well fitted inhibition curve with a large enough effect in the signal ratio in the repeat runs, not every such curve was filed as active; the % refers to the signal ratio)
Outline: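 PR-UAS-bla HEK293T cells with beta-lactamase reporter under UAS control, in 2% charcoal-stripped FBS, treated with compounds plus 1 nM promegestone (R5020, final) for 16 hr at 37C. Read-out: FRET beta-lactamase substrate fluorescence after 2 hr at room temperature.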

[4] = qHTS assay to identify small molecule antagonists of the progesterone receptor (PR) signaling pathway - cell viability counter screen (AID 1346798); further: series mostly up to about 92 µM; nearly all actives have a fitted effect of over 50% in size
Outline: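 PR-UAS-bla HEK293T cells, 3,000/well in 2% charcoal-stripped FBS medium, dosed with compounds plus R5020 agonist and incubated 16 h at 37C. Viability then measured in the same wells by CellTiter-Glo luminescence after 30 min at RT.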

[5] = qHTS assay to identify small molecule agonists of the progesterone receptor (PR) signaling pathway - cell viability counter screen (AID 1346799; calls by dose curve; further: nearly all actives have a fitted effect of over 45% in size)
Outline: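 Counter screen in the PR-UAS-bla HEK293T wells (2% charcoal-stripped FBS, 16 h compound exposure at 37 C) after the bla read. CellTiter-Glo added, 30 min at room temperature, luminescence read as cell viability.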

[6] = qHTS assay to identify small molecule antagonists of the TGF-beta/Smad signaling pathway - cell viability counter screen (AID 1346824); further: nearly all actives have a fitted effect of over 50% in size
Outline: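 Cytotoxicity counter-screen run in the same wells as the beta-lactamase Smad reporter read: CellTiter-Glo luminescence after 30 min at room temperature. HEK 293T SBE-bla cells had 5 hr compound exposure at 37 C with TGF-beta1 (0.25 ng/mL stock).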

[7] = qHTS assay to identify small molecule agonists of the TGF-beta/Smad signaling pathway - cell viability counter screen (AID 1346829); further: top concentration of the series differs between compounds; nearly all actives have a fitted effect of over 45% in size
Outline: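 SBE-bla HEK 293T cells plated overnight, compound exposure 5 hr at 37 C. Viability read in the same wells by CellTiter-Glo luminescence after 30 min at room temperature, following the beta-lactamase read.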

[8] = qHTS assay to identify small molecule agonists of the TGF-beta/Smad signaling pathway (AID 1346859; active means well fitted activation curve with a large enough effect in the signal ratio in the repeat runs, not every such curve was filed as active; the % refers to the signal ratio; further: series mostly up to about 77 µM)
Outline: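 SBE-bla HEK293T cells plated overnight, then compound exposure for 5 h at 37 C. Beta-lactamase reporter read with LiveBLAzer B/G FRET substrate after 2 h at room temperature, fluorescence at 405 nm excitation, 460/530 nm emission.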

[9] = biological target: Thyrotropin-releasing hormone receptor (Homo sapiens) (UniProt P34981); experiment: qHTS assay to identify small molecule antagonists of the thyrotropin-releasing hormone receptor (TRHR) signaling pathway (AID 1346877; active means well fitted inhibition curve with a large enough effect in the repeat runs, not every such curve was filed as active; further: series mostly up to about 51 µM)
Outline: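 Following an 18 h incubation at 37 °C and a 2 h calcium dye load, TRHR-HEK293 cells were exposed to compound (5 min, room temperature) and challenged with TRH, 1 nM final.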

[10] = biological target: Thyrotropin-releasing hormone receptor (Homo sapiens) (UniProt P34981); experiment: qHTS assay to identify small molecule agonists of the thyrotropin-releasing hormone receptor (TRHR) signaling pathway (AID 1346891; calls by dose curve; further: series mostly up to about 58 µM)
Outline: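 HEK293 cells expressing TRHR plated 18 h at 37 C/5% CO2, calcium dye-loaded 2 h at 37 C, then compound added (agonist mode); kinetic calcium fluorescence read 3 min at 1 s intervals; 15 concentrations in triplicate.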

[11] = Human pregnane X receptor (PXR) small molecule agonists, qHTS cell viability counter screen (AID 1346977); further: nearly all actives have a fitted effect of over 50% in size
Outline: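 PXR-Luc HepG2 cells (2,000/well, 5% charcoal-stripped FBS) preincubated 5 hr, then exposed to compounds 24 hr at 37 C. Viability read in the same wells by CellTiter-Fluor fluorescence, reagent added at 23 hr, 1 hr incubation.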

[12] = Caspase-3/7 induction in HepG2 cells by small molecules, qHTS assay (AID 1346978); further: nearly all actives have a fitted effect of over 15% in size
Outline: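 Caspase-3/7 induction was measured by Caspase-Glo 3/7 luminescence (30 min, room temperature) after a 17 hr compound exposure of wild-type HepG2 cells seeded at 2,000 per well and pre-incubated 5 hr.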

[13] = Caspase-3/7 induction in CHO-K1 cells by small molecules, qHTS cell viability counter screen (AID 1346979); further: nearly all actives have a fitted effect of over 35% in size; further: potency means the concentration at half of the fitted maximal effect
Outline: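 Wild-type CHO-K1 cells (1,500/well) treated with compound after 5 h plating; after 16 h at 37C, viability read as CellTiter-Fluor fluorescence following 1 h reagent incubation, in the same wells as the caspase read.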

[14] = Caspase-3/7 induction in CHO-K1 cells by small molecules, qHTS assay (AID 1346980); further: nearly all actives have a fitted effect of over 15% in size
Outline: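 Luminescent Caspase-Glo 3/7 read (30min, room temperature) quantified apoptosis induction. Cells were wild-type CHO-K1, treated with compound for 17hr at 37 C and 5% CO2.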

[15] = Caspase-3/7 induction in HepG2 cells by small molecules, qHTS cell viability counter screen (AID 1346981); further: series mostly up to about 92 µM; nearly all actives have a fitted effect of over 30% in size
Outline: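 Viability determined by CellTiter-Fluor fluorescence in HepG2 wells also used for the luminescent Caspase-Glo 3/7 read. Compounds were present for 16 hr at 37 C, 5% CO2 before reagent addition.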

[16] = biological target: Nuclear receptor subfamily 1 group I member 2 (Homo sapiens) (UniProt O75469); experiment: Human pregnane X receptor (PXR) small molecule agonists, qHTS assay (AID 1346982); further: nearly all actives have a fitted effect of over 35% in size; further: potency means the concentration at half of the fitted maximal effect
Outline: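 Compound-induced hPXR transactivation of a CYP3A4 luciferase reporter was scored in HepG2 PXR-Luc cells over 24 hr at 37 C, 5% CO2, by luminescence.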

[17] = biological target: Nuclear receptor subfamily 1 group I member 2 (Rattus norvegicus) (UniProt Q9R1A7); experiment: Rat pregnane X receptor (rPXR) activation by small molecules, qHTS assay (AID 1346983); settings: rPXR luciferase reporter cells, One-Glo luminescence, 24 h; max activation: hits give high values; further: nearly all actives have a fitted effect of over 20% in size
Outline: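 Luminescent readout (One-Glo luciferase, 30 min room temperature) followed 24 hr compound treatment at 37 C of rPXR cells plated 2,000 per well and preincubated 5hr; qHTS format with compounds delivered in DMSO.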

[18] = biological target: Nuclear receptor subfamily 1 group I member 2 (Homo sapiens) (UniProt O75469); experiment: CYP3A4 induction through human pregnane X receptor (PXR) by small molecules, qHTS assay (AID 1346984); further: nearly all actives have a fitted effect of over 40% in size
Outline: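 Readings come from a luciferase reporter: DPX-2 cells, which are HepG2 cotransfected with PXR and a CYP3A4-promoter construct, were exposed to test compounds for 24 h at 37C before One-Glo detection.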

[19] = biological target: Nuclear receptor subfamily 1 group I member 2 (Homo sapiens) (UniProt O75469); experiment: Human pregnane X receptor (PXR) activation by small molecules, qHTS assay (AID 1346985); further: nearly all actives have a fitted effect of over 40% in size
Outline: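 DPX-2 cells (HepG2 co-transfected with a PXR response element and a CYP3A4-promoter luciferase construct) were seeded at 2,000 per well, rested 5 hr at 37C, then exposed to DMSO-dissolved compounds for 24 hr. Activation was read as luciferase luminescence.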

[20] = biological target: Cytochrome P450 2D6 (Homo sapiens) (UniProt P10635); experiment: Cytochrome P450 Family 2 Subfamily D Member 6 (CYP2D6) small molecule antagonists: luciferase reporter qHTS assay (AID 1671196); further: nearly all actives have a fitted effect of over 50% in size; further: potency means the concentration at half of the fitted maximal effect
Outline: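 Each well received CYP2D6 with its proluciferin substrate and chemical, sat 10 min, then got NADPH regeneration solution for 1 h at room temperature. Luminescence in RLU served as the activity measure.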
On the % scale 0 is the no-effect control and ±100 the full control effect.

Sequence of Progesterone receptor (Homo sapiens) (P06401 whole entry, looked up): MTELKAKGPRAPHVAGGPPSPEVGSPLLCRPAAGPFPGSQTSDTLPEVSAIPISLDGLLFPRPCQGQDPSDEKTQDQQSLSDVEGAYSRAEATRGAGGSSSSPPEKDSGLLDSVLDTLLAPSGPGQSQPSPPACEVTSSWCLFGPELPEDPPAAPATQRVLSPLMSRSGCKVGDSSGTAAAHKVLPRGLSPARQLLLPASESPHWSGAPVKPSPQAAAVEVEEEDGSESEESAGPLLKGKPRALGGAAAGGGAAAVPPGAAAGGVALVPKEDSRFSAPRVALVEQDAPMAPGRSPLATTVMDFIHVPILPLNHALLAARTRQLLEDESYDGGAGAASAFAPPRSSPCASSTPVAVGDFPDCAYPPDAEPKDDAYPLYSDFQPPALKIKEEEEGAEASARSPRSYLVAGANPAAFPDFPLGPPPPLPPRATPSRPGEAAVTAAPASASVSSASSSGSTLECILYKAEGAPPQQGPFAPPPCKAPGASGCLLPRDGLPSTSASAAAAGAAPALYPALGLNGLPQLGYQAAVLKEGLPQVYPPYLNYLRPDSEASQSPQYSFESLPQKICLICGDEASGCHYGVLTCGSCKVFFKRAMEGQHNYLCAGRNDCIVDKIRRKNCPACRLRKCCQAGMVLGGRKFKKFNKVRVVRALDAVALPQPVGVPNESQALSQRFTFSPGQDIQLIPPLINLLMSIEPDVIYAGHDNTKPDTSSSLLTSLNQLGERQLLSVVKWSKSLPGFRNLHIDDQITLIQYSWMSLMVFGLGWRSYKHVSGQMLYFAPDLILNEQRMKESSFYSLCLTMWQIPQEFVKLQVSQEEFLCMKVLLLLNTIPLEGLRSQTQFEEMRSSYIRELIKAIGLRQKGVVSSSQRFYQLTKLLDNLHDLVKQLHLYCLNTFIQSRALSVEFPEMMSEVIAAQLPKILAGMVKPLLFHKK
Sequence of Thyrotropin-releasing hormone receptor (Homo sapiens) (P34981 whole entry, looked up): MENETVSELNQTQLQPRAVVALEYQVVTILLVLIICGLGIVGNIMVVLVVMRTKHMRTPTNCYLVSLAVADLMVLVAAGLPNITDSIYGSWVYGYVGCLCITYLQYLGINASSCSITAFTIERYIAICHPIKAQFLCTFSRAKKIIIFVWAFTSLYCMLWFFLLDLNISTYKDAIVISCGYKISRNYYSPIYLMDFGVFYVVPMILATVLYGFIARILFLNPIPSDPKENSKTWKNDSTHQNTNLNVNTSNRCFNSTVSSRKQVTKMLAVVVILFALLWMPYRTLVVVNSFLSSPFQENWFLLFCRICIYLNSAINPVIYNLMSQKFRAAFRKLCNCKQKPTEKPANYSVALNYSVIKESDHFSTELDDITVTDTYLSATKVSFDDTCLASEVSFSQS
Sequence of Cytochrome P450 2D6 (Homo sapiens) (P10635 whole entry, looked up): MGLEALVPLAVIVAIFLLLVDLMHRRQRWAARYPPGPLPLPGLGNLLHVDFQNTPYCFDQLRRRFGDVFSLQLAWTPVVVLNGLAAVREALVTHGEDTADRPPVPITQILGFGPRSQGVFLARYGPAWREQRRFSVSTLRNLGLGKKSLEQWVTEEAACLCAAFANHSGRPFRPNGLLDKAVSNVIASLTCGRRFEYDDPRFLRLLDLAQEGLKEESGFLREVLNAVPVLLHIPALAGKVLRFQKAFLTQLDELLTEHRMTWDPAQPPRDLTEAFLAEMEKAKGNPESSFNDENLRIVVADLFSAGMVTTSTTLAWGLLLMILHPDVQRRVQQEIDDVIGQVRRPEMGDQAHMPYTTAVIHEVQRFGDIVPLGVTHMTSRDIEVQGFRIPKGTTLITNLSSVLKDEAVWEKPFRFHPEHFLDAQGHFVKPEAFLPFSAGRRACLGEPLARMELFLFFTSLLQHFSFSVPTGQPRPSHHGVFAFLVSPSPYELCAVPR
Sequence of Nuclear receptor subfamily 1 group I member 2 (Rattus norvegicus) (Q9R1A7 whole entry, looked up): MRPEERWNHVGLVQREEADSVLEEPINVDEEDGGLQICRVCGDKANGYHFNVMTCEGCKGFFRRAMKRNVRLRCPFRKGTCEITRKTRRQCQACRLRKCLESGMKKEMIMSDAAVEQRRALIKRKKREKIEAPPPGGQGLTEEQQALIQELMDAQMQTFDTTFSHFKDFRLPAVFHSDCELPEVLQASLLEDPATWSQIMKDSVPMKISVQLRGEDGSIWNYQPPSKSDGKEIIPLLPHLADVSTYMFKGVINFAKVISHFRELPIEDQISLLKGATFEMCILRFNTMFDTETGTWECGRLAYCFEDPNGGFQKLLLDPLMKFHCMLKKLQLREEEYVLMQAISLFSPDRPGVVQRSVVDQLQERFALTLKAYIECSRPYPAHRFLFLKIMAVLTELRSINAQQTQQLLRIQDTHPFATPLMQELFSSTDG
Sequence of Nuclear receptor subfamily 1 group I member 2 (Homo sapiens) (O75469 whole entry, looked up): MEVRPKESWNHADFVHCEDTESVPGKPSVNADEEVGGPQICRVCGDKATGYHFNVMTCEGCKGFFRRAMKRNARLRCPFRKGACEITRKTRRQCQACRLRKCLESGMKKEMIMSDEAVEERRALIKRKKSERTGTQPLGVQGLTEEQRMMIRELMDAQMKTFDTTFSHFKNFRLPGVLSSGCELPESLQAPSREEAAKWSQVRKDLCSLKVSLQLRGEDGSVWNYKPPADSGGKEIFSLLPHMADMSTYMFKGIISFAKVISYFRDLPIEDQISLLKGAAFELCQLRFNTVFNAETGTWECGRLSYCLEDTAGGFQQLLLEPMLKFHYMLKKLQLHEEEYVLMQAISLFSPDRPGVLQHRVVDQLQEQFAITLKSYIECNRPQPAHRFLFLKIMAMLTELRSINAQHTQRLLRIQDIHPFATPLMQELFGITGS

CN1CCC[C@@H]1c1cccnc1
active: Potency [20] 38.9 µM
inactive: Potency [1] | outcome [2] | Potency [3] | Potency [4] | Potency [5] | Potency [6] | Potency [7] | outcome [8] | outcome [9] | Potency [10] | Potency [11] | outcome [12] | Potency [13] | Potency [14] | Potency [15] | Potency [16] | max activation [17] -0.0949% | Potency [18] | Potency [19]

CC(=O)/C=C/C1C(C)=CCCC1(C)C (configuration not stated)
inactive: Potency [1] | outcome [2] | Potency [3] | Potency [4] | Potency [5] | Potency [6] | Potency [7] | outcome [8] | outcome [9] | Potency [10] | Potency [11] | outcome [12] | Potency [13] | Potency [14] | Potency [15] | Potency [16] | Potency [20]

COCCO
inactive: Potency [1] | outcome [2] | Potency [3] | Potency [4] | Potency [5] | Potency [6] | Potency [7] | outcome [8] | outcome [9] | Potency [10] | Potency [11] | outcome [12] | Potency [13] | Potency [14] | Potency [15] | Potency [16] | Potency [20]

CCOc1ccc(NC(=O)CC(C)=O)cc1
active: Potency [20] 35.6 µM
inactive: Potency [1] | outcome [2] | Potency [3] | Potency [4] | Potency [6] | Potency [7] | outcome [8] | outcome [9] | Potency [10] | Potency [11] | outcome [12] | Potency [13] | Potency [14] | Potency [15] | Potency [16]

CC(C)CCCCCCOC(=O)c1ccc(C(=O)OCCCCCCC(C)C)c(C(=O)OCCCCCCC(C)C)c1
inactive: Potency [1] | outcome [2] | Potency [3] | Potency [4] | Potency [5] | Potency [6] | Potency [7] | outcome [9] | Potency [10] | Potency [11] | outcome [12] | Potency [13] | Potency [14] | Potency [15] | Potency [16] | Potency [20]

O=S1(=O)N=C(O)c2ccccc21
inactive: Potency [1] | outcome [2] | Potency [3] | Potency [4] | Potency [5] | Potency [6] | Potency [7] | outcome [8] | outcome [9] | Potency [10] | Potency [11] | outcome [12] | Potency [13] | Potency [14]

C=CC[N+]1([C@H]2C[C@H]3[C@@H]4CC[C@H]5C[C@H](OC(C)=O)[C@@H](N6CCCCC6)C[C@]5(C)[C@H]4CC[C@]3(C)[C@H]2OC(=O)CC)CCCCC1
active: Potency [20] 11 µM
inactive: Potency [1] | outcome [2] | Potency [3] | Potency [4] | Potency [5] | Potency [6] | Potency [7] | outcome [8] | outcome [9] | Potency [10] | Potency [11] | outcome [12] | Potency [13] | Potency [14] | Potency [15] | Potency [16]

CC(=O)O[C@H]1C[C@@H]2CC[C@@H]3[C@H](CC[C@@]4(C)[C@H]3C[C@H]([N+]3(C)CCCCC3)[C@@H]4OC(C)=O)[C@@]2(C)C[C@@H]1N1CCCCC1
inactive: Potency [1] | outcome [2] | Potency [3] | Potency [4] | Potency [5] | Potency [6] | Potency [7] | outcome [8] | outcome [9] | Potency [10] | Potency [11] | outcome [12] | Potency [13] | Potency [14] | Potency [15] | Potency [16] | max activation [17] -3.12% | Potency [18] | Potency [19]

CC(C(=O)O)c1ccc(C(=O)c2ccccc2)s1 (configuration not stated)
active: Potency [16] 15 µM
inactive: Potency [1] | outcome [2] | Potency [3] | Potency [4] | Potency [5] | Potency [6] | Potency [7] | Potency [10] | Potency [11] | outcome [12] | Potency [13] | Potency [14] | Potency [15] | max activation [17] 13.7% | Potency [19] | Potency [20]

C=CC(=O)OCCOC(=O)CCC(=O)O
inactive: Potency [1] | outcome [2] | Potency [3] | Potency [4] | Potency [5] | Potency [6] | Potency [7] | outcome [8] | outcome [9] | Potency [10] | Potency [11] | outcome [12] | Potency [13] | Potency [14] | Potency [16] | Potency [20]

COC(Cc1ccccc1)OC
inactive: Potency [1] | outcome [2] | Potency [3] | Potency [4] | Potency [5] | Potency [6] | Potency [7] | outcome [8] | outcome [9] | Potency [10] | Potency [11] | outcome [12] | Potency [13] | Potency [14] | Potency [15] | Potency [16] | Potency [20]

CCCCCCc1ccc(N)cc1
inactive: Potency [1] | outcome [2] | Potency [3] | Potency [4] | Potency [5] | Potency [6] | Potency [7] | outcome [8] | Potency [10] | Potency [11] | outcome [12] | Potency [13]
active: Potency [16] 30.6 µM

Cn1sccc1=O
inactive: Potency [1] | outcome [2] | Potency [3] | Potency [4] | Potency [6] | Potency [7] | outcome [8] | outcome [9] | Potency [10] | Potency [11] | outcome [12] | Potency [14] | Potency [15] | Potency [20]
active: Potency [13] 30.6 µM and 43.3 µM | Potency [16] 30.6 µM and 61.1 µM

N#CCCNCCC#N
inactive: Potency [1] | outcome [2] | Potency [3] | Potency [4] | Potency [6] | Potency [7] | outcome [8] | outcome [9] | Potency [10] | Potency [11] | outcome [12] | Potency [13] | Potency [14] | Potency [15] | Potency [16] | Potency [20]

CC(C)(Oc1ccc(Cl)cc1)C(=O)OCCCOC(=O)C(C)(C)Oc1ccc(Cl)cc1
inactive: Potency [1] | outcome [2] | Potency [3] | Potency [4] | Potency [5] | Potency [6] | Potency [7] | outcome [9] | Potency [10] | Potency [11] | outcome [12] | Potency [13] | Potency [14] | Potency [15] | Potency [16] | Potency [20]
